Experimental data reported in PubChem BioAssay AID720504 (National Center for Advancing Translational Sciences (NCATS), 2013).
Screen size: about 360,000 compounds; about 10,000 (2.8%) were called active. Roughly 4% stayed inconclusive and do not appear here. This excerpt belongs to a sample that is enriched for actives. Unmarked numbers belong to inactive results. Calls follow the shape of the dose curve; as a rule, active = well fitted inhibition curve with a large enough effect; inconclusive = small, poorly fitted or top-dose-only effect; inactive = flat fitted curve, though single readings scatter.

Target: Serine/threonine-protein kinase PLK1 (Homo sapiens) (UniProt P53350)
Sequence (P53350 whole entry, looked up, the tested form may be a part): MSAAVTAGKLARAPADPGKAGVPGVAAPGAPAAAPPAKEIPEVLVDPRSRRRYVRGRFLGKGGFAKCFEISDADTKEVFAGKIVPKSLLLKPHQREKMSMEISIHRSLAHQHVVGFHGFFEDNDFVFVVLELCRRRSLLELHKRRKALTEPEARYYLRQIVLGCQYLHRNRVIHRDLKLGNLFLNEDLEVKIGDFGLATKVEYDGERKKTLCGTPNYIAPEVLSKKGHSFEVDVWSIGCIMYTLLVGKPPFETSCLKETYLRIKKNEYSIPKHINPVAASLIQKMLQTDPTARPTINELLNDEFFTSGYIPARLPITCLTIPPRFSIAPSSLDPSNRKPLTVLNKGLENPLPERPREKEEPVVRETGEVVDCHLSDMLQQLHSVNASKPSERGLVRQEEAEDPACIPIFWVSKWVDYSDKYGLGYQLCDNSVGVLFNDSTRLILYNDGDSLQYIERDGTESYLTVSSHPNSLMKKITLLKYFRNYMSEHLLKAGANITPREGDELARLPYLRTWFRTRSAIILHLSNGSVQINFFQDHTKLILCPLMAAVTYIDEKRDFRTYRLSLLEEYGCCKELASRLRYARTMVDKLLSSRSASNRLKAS
Experiment: qHTS for Inhibitors of PLK1-PDB (polo-like kinase 1 - polo-box domain): Primary Screen; also: nearly all actives have a fitted effect of over 65% in size; as to max response, negative = inhibition: series mostly up to about 57 µM
Conditions: Plk1 PBD binding of FITC phosphopeptide, fluorescence polarization
Excerpt: The polo-like kinase 1 (Plk1) is a member of a conserved subfamily of serine / threonine protein kinases that plays a pivotal roles in cell proliferation. It has a C-terminal non-catalytic region called the polo-box domain (PBD) that plays a crucial role in the subcellular localization of the Plk1. […] Furthermore, depletion of the overexpressed Plk1 by RNAi efficiently induces apoptotic cell death in cancer and reduces tumor growth in mouse xenograft models. Thus, targeting Plk1 is an appealing strategy for anti-cancer therapy. Therefore, this project aimed to screen the Molecular Libraries Small Molecule Repository (MLSMR) using a novel approach to find inhibitors that target the Plk1 PBD instead of the conventional N-terminal catalytic domain. This project employed a fluorescence polarization (FP) assay using a FITC-conjugated phospho-9-mer (p-9-mer) peptide and purified human Plk1 PBD protein. The identified small molecule inhibitors of Plk1 PBD can then further be developed into useful tools for biomedical and clinical research that complements or replaces current relevant disease therapy. NIH Chemical Genomics Center [NCGC] NIH Molecular Libraries Probe Centers Network [MLPCN] MLPCN Grant: MH100728 Assay Submitter (PI): Kyung Lee, NCI
Four microliter of 25 nM FITC-p-9-mer + 60 nM Plk1 PBD in buffer solution (final concentrations 25 nM and 60 nM respectively) or 4 uL of 25 nM FITC-p-9-mer (final concentration 25 nM) in buffer will be dispensed into a 1,536 Greiner medium-binding black solid plate. Small molecules at final concentrations of 18 nM to 57 uM and positive control phospho-9-mer (sequence: Ac-PPLHSpTAI-NH2) at final concentrations 26 nM to 57 uM and phospho-13-mer (sequence: Ac-[…]pTAI-NH2) at final concentrations of 1 nM to 2.3 uM will be pin-transferred (23 nL) to the plate via a Kalypsys pin-tool robotics equipped with a 1,536-pin array. The reaction plate will be centrifuged for 1 min at 1000 rpm and incubated at room temperature for 10 min. The FITC fluorescence signals will be read using the PerkinElmer ViewLux plate reader at 480 / 20 nm excitation and 540 / 20 nm S and P polarization emission wavelengths. Reagent bottles will be kept submerged into 4 °C recirculating chiller bath and all liquid lines will be covered with aluminum foil to minimize degradation. Library plates will be screened starting from the lowest to the highest concentrations to minimize compound carryover. Vehicle only plates, with DMSO being pin-transferred instead of compound solutions, will be included regularly throughout the screen to record any systematic shifts in assay signal.
% is scaled to controls: 0 for no effect and ±100 for the full control effect; potency is read from the fitted curve at half-maximal effect.

Compound	max response, negative = inhibition	Potency
CC1CCN(c2nc3c(c(=O)[nH]c(=O)n3C)n2CCCc2ccccc2)CC1	-10.5%	
CCn1cc(C(=O)N2CCN(C3CCCCC3)CC2)c2cc(OC)c(OC)cc2c1=O		10.6 µM (active)
CCCCCNC(=O)C1C(=O)Nc2ccccc2C(=O)N1C(C)(C)C (stereo not drawn)	-13.8%	
CCCCN1CC(C)(C)[C@H](CC(=O)Nc2ccc(Br)cc2)C1=O	2.01%	
CCc1ccc(NC(=O)Cn2ncn3c(cc4ccccc43)c2=O)cc1		15 µM (active)
O=c1[nH]n2c(-c3ccccc3)nc(O)c2c2ccccc12	-5.86%	
CCOc1ccc(CCN2C(=O)C(=O)N([C@@H](Cc3ccc(O)cc3)CN3CCC[C@H]3CN3C(=O)C(=O)NC[C@@H]3CC(C)C)C[C@@H]2Cc2ccccc2)cc1	-15%	
O=C(NCc1ccc(F)cc1)c1cc(C2CCCCN2C(=O)c2ccccn2)on1 (stereo not drawn)	-4.01%	
CCOc1ccc(-n2c(SCC(N)=O)nnc2-c2ccco2)cc1		15 µM (active)
CC1CC(C)CN(C(=O)C2CC(=O)N(c3ccc(F)cc3)C2)C1 (stereo not drawn)	-7.49%	
COc1ccc(-c2[nH][nH]c(=O)c2NC(=O)c2ccc([N+](=O)[O-])cc2)cc1	-12.4%	
O=C(Nc1nsc(-c2ccccc2)n1)c1ccncc1	0.306%	
O=C(Nc1ccc(S(=O)(=O)Nc2ncccn2)cc1)C12CC3CC(CC(C3)C1)C2	-7.71%	
CCCSc1nc2c(c(=O)n(C)c(=O)n2C)n1Cc1ccc(C)cc1	-10.2%	
CCOC1=C2[C@H]([C@H]3C(=O)N(c4ccccc4)C(=O)[C@H]3C1)[C@@H](c1ccccc1)N(S(=O)(=O)c1ccc(C)cc1)[C@H]2c1ccccc1	1.42%	
COc1cc(N2C(=O)CSC2=S)cc(OC)c1OC	-18.2%	
Cc1ccsc1/C=N/n1c(=S)[nH]nc(C)c1=O	-9.18%	
Cc1cc(C)nc(NS(=O)(=O)c2ccc(N/C=C\C(=O)c3cccs3)cc2)n1		26.7 µM (active)
Cc1cccc(N2CCN(C(=O)C3CCN(S(=O)(=O)c4cnc[nH]4)CC3)CC2)c1C	3.15%	
Cc1ccnc(NS(=O)(=O)c2ccc(NC(=O)c3oc4ccccc4c3C)cc2)n1	-5.87%	
O=Nc1c(O)cc(O)c2ccccc12	-5.49%	
CC(=O)Nc1ccc(-c2ccnc3c2CC(C(=O)NC(C)C)O3)cc1 (stereo not drawn)	-3.44%	

Compound	max response, negative = inhibition	Potency
O=C(CSc1nc2ccccc2o1)N/N=C/c1ccccc1C(=O)O		26.7 µM (active)
Cc1nn(C)cc1N1C(=O)c2cccc3c(N)ccc(c23)C1=O		2.38 µM (active)
CC1(C)CC(=O)C=C(c2ccc(COC(=O)c3cc(F)cc(F)c3)cc2)C1=O	-3.92%	
CN(Cc1ccccc1)C(=O)[C@@H]1CCCN1C(=O)[C@@H]1CCCN1C(=O)c1c(F)cccc1F	-9.51%	
COc1ccc(C(=O)NC(=O)CSc2nnc(-c3ccco3)n2-c2ccccc2)cc1	-12.5%	
N#CCCN(C(=S)Nc1ccc(Cl)c(Cl)c1)C1CCCCC1	-9.12%	
O=C1NC(O)CCN1C1CC(O)C(CO)O1 (stereo not drawn)	-1.57%	
O=C(CSc1nnc(-c2ccccn2)n1-c1ccccc1)Nc1ccc2c(c1)OCO2	-6.44%	
C=CCOc1ccccc1CNn1c(C)n[nH]c1=S	-12.8%	
Cc1ccccc1S(=O)(=O)NC(=O)C1(C)CCN1C(=O)C1(c2ccc(Cl)cc2)CC1 (stereo not drawn)	3.44%	
O=[N+]([O-])c1cc(S(=O)(=O)Nc2cccc(Cl)c2)ccc1N=Nc1c(O)[nH]c2ccccc12		84.4 µM (active)
CCOC(=O)c1cnc(SCC(=O)Nc2cccc(OC)c2)nc1N	-5.18%	
CC(=O)c1cccc(-c2cnc3c(NC=O)cc(-c4ccccc4Oc4ccccc4)cn23)c1	-5.21%	
Cc1ccc(-n2c(C)cc(C(=O)CSc3nnc4ccccn34)c2C)cc1	-3.52%	
Clc1ccccc1CSc1nnc(-c2ccco2)c(-c2ccco2)n1		13.4 µM (active)
O=C1[C@H]2[C@@H](c3ccc(C(F)(F)F)cc3)N[C@]3(CCCN(Cc4ccc(Br)cc4)C3=O)[C@H]2C(=O)N1Cc1ccccc1	8.62%	
O=C(NCCCCCCCCCNC(=O)C(F)(F)F)C(F)(F)F	-1.31%	
O=C1CCCc2nn(-c3ccccc3)nc21	-8.07%	
COc1cccc(-n2c(=S)sc3c(=O)n(-c4ccccc4C)c(SCC(=O)O)nc32)c1	-8.81%	
O=[N+]([O-])c1ccccc1S(=O)(=O)Nc1cccc2cccnc12	-7.49%	
CC(=O)N1CCN(C(=O)c2cc(-c3ccc(Cl)s3)nc3ccccc23)CC1	4.68%	
